About 83,000 compounds went through this panel and 20% of them were active in at least one assay; those are over-represented in the sample as a whole.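 The test compound was applied at a single concentration to cells in 96-well plates for 48 hours, and percent growth was recorded.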 The source made the active and inactive calls.

In the test the test system is MCF7 breast. As to the kind of experiment: NCI-60 one-dose screen, 48 h (100 = growth as untreated, 0 = no growth, -100 = all killed). As to conditions: 10 µM unless noted. On the procedure: Growth inhibition of the MCF7 human tumor cell line is measured as a screen for anti-cancer activity. Cells are grown in 96 well plates and exposed to the test compound for 48 hours. Compounds are tested at a single concentration, which is 10^-5 M for most compounds. The reported endpoint is percent growth (GI% or GIPRCNT), where numbers from 0 - 100% represent growth inhibition, and numbers from -100% - 0 represent cell death. For example, a value of 40 represents 60% growth inhibition. A value of 0 means no net growth occurred over the course of the experiment. A value of -40 indicates 40% of cells at the beginning of the experiment died by the end of the experiment. A value of -100 means all cells are dead at the end of the experiment.
NCI-60 Human Tumor Cell Lines Screen was performed using the standard one-dose NCI protocol, which is described in more detail at https://dtp.cancer.gov/discovery_development/nci-60/default.htm.
Compounds with GIPRCNT values below 10 were considered active. Activity score was based on GIPRCNT using the following formula: […]
Score is 0 for GIPRCNT values of 100 or above, 50 for GIPRCNT values of 0, and 100 for GIPRCNT values of -100.
Regarding `Cc1ccccc1NC(=O)c1sc2nc(C)c(C(C)O)cc2c1N` (stereo not given), the growth is 21% (inactive). For the compound `Nc1ccc(C(=O)Nc2cccc(C(=O)Nc3ccc4c(O)c(N=Nc5ccc(N=Nc6ccc(S(=O)(=O)O)cc6)cc5)c(S(=O)(=O)O)cc4c3)c2)cc1`, the growth was 94.8% (inactive). Then `COCCOCCOCc1n(Cc2ccc3ccccc3c2)c2ccccc2[n+]1Cc1ccc2ccccc2c1`, with 7.6% (active); and `Cc1nc2sc(C(=O)Nc3ccccc3)c(N)c2cc1C(C)O` (stereo not given), with 16.7% (inactive). Then `CCn1cc(C(=O)O)c(=O)c2cc(F)c(N3CCN(CC(=O)Nc4ccc(/C(C)=N/OC)cc4)CC3)cc21`, with 93.8% (inactive); and `COc1ccc(-c2nnc(N3CCN(C(=O)CN4CCN(c5ccccc5)CC4)CC3)nc2-c2ccc(OC)cc2)cc1`, with 11.7% (inactive). Then `CN(CCC#N)C(=O)Nc1ccccc1`, with 100% (inactive); and `C[C@]12CC[C@@H]3c4ccc(O)cc4CC[C@H]3[C@@H]1C[C@H](O)C2`, with 61% (inactive).

As to `O=C(CCCCCCCCC(=O)Nc1cccc(C2=NCCN2)c1)Nc1cccc(C2=NCCN2)c1`, the growth is 49.9% (inactive).

For `CCOCc1cc(C(C)(C)C)ccc1O`, the growth was 97.6% (inactive). For the compound `CN(C)C(CNc1oc(-c2cccc3ccccc23)nc1C#N)c1ccco1` (stereo not given), the growth is 87.8% (inactive). Then `CCCCc1ccc(N=Nc2ccc(OCC[N+](C)(C)C)cc2)cc1`, with 85.1% (inactive); and `Nn1c(SCC(=O)Nc2ccc(Cl)cc2)nnc1-c1cc(F)c(Cl)cc1Cl`, with 72.3% (inactive). Take `CCc1c(C(=O)N[C@@H](C(=O)OCc2ccccc2)C(C)O)[nH]c2ccc(Cl)cc12` (stereo not given in full): the growth was 65.6% (inactive). In the case of `C[C@H]1[C@H](C)CC[C@]2(C(=O)OCCOCCOCC[P+](c3ccccc3)(c3ccccc3)c3ccccc3)CC[C@]3(C)C(=CC[C@@H]4[C@@]5(C)CC[C@H](OC(=O)C(Cl)Cl)C(C)(C)[C@@H]5CC[C@]43C)[C@H]12` it was 2.81% (active); in that of `CCSc1nc(Cl)c(C#N)c(-c2ccc(F)cc2)n1`, 85.1% (inactive). With `CCOCCc1c(O)nc(SC)[nH]c1=O`, the growth was 99.7% (inactive).

In the case of `COc1ccc(-c2[nH]c3ccccc3c2C=C(C#N)C#N)cc1`, the growth is 11.4% (inactive). Then `COC(=O)/C=C1\SC(=Nc2cccc(Cl)c2)N(CCc2c[nH]c3ccccc23)C1=O`, with 20.1% (inactive); and `COc1cccc(NC(=O)Nc2ccc(Oc3ncnc4[nH]c(C)c(C)c34)cc2)c1`, with 40.9% (inactive); and `Cc1cc(C)c(NC(=O)c2sc3nc4c(cc3c2N)CCCCCC4)c(C)c1`, with 24.3% (inactive). In the case of `COc1ccc2nc(-c3ccc(Cl)cc3)cc(C(=O)N3N=C(c4ccc(N)cc4)CC3c3ccccc3)c2c1` (stereo not given) it was 11.9% (inactive); in that of `C#CCN(CCCOc1ccc(Cl)cc1Cl)CCCSC(=O)CCCCCN1/C(=C\C=C2/CCCC(/C=C/C3=[N+](CCCCCC(=O)[O-])c4ccccc4C3(C)C)=C2Cl)C(C)(C)c2ccccc21`, 6.92% (active). As for `O=C(/C(=C/c1ccc([N+](=O)[O-])cc1)SCc1ccc(Cl)cc1)c1ccc(F)cc1`, the growth was -11.9% (active).

`C(=C\c1cn(-c2ccccc2)nc1-c1ccccc1)/c1nnc(-c2c[nH]c3ccccc23)o1`: the growth was 34.3% (inactive). In the case of `COc1cc(C(C)c2ccc3c(ccn3C)c2)cc(OC)c1OC` (stereo not given) it was 14.6% (inactive). Then `COc1cc(NC(=O)Nc2cnc(Nc3ccc(N4CCOCC4)cc3)nc2Oc2ccc(F)cc2)cc(OC)c1`, with 91% (inactive).

As for `Nc1c(C(=O)Nc2cccc3ccccc23)sc2nc3c(cc12)CCCCC3`, the growth was 17.7% (inactive). Then `Nc1ccccc1NS(=O)(=O)c1ccc(Cl)cc1`, with 94% (inactive). As for `NCCCn1c2c(c3cc(-c4ccn[nH]4)ccc3c1=O)C(=O)c1ccccc1-2`, the growth is 13% (inactive). In the case of `CN1C(=O)c2cc(Cl)nc3c(NC(=O)c4cccc(Cl)c4)c(Cl)c(NC(=O)c4cccc(Cl)c4)c1c23` it was 18.1% (inactive). Then `CC1(C)[C@@H](O)CC[C@]2(C)[C@H]3CC[C@@H]4[C@H]5[C@H](c6cn(-c7ccccc7)nn6)CC[C@]5(CO)CC[C@@]4(C)[C@]3(C)CC[C@@H]12`, with 52.8% (inactive). Then `N#Cc1ccc(N2Cc3cc(Cl)ccc3OC3=C2C(=O)N(Cc2ccccc2)C3=O)cc1`, with -1.6% (active); and `C#CC[C@@H]1C[C@]2(C)[C@H]3CC[C@@H]4[C@H]5[C@H](C(=C)C)CC[C@]5(C(=O)O)CC[C@@]4(C)[C@]3(C)CC[C@H]2C(C)(C)[C@H]1O`, with 34.7% (inactive). As for `COc1ccc2c(c1)C1(C(=O)N2)C(C#N)=C(c2ccccc2)Nc2c1c(-c1ccccc1)nn2-c1ccccc1` (stereo not given), the growth is 18.1% (inactive).

For the compound `COC(=O)c1oc2c(C(=O)/C=C/c3ccc(OC)cc3)c(OCCCN3CCCCC3)ccc2c1C`, the growth is 6.82% (active).

For `CCCS(=O)(=O)Nc1ccc(F)c(C(=O)c2c[nH]c3ncc(-c4ccc(OCCCC5CCCCN5)nc4)cc23)c1F` (stereo not given), the growth was 69.4% (inactive). For `COc1ccc(C(=S)c2cc(OC)c(OC)c(OC)c2)cc1OC(=O)CCl`, the growth was 15% (inactive). With `CCCCCCCc1n(Cc2ccc3ccccc3c2)c2ccccc2[n+]1Cc1ccc2ccccc2c1`, the growth was -64.7% (active). In the case of `CC1(C)Cc2c(Br)c(Br)c(Br)c(OCC(O)CN3CCOCC3)c2O1` (stereo not given) it was 114% (inactive).

The record behind these values is PubChem BioAssay (NCI).
